About 7,900 targets were measured; listed, in parts, are those with a hit and a random draw of the rest. About 0.6% of all pairs of compound and target were hits. A number with no mark means an inactive call.

Common to all, as to assay: log2 fold change, soluble protein after heating vs DMSO (PISA); higher = thermal stabilisation; K562 cells, 10 uM, 30 min; active = over 0.2 and 3.5 SD of the protein, either way, in both replicates (recomputed)
Compound in assay [1]: C1=CC=C(C=C1)[C@H](COC2=CC3=C(C=C2)NC(=O)N3)NC(=O)C4=CC=CN(C4=O)CC5=CC(=C(C=C5)F)F
The method, boiled down:
(§1)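 K562 cells at 2×10^6 cells/mL were given 10 μM compound for 30 min. Aliquots then went through 3 min of heating across 48°C-58°C, were pooled, and were extracted in PBS with 0.5% NP-40 at 4°C, and the supernatant after 21,000xg for 90 min was quantified by TMTpro 16plex LC-MS/MS with channel sums equalised. Thermal stability relative to control samples, from duplicates, is given as log2 fold change.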

Compound in assay [2]: CC1=C(SC2=C1C(=N[C@H](C3=NN=C(N32)C)CC(=O)N)C4=CC=C(C=C4)Cl)C
The method, boiled down:
as §1

Compound in assay [3]: CC1=C2C(=CC=C1)N=C(N(C2=O)C3=CC=CC=C3C)CN4C=NC5=C(N=CN=C54)N
The method, boiled down: as §1

Compound in assay [4]: Cc1sc2c(c1C)C(c1ccc(Cl)cc1)=N[C@@H](CC(=O)OC(C)(C)C)c1nnc(C)n1-2
A digest of the protocol:
as §1

Compound in assay [5]: c1ccc([C@@H]2C[C@H]2NC2CCNCC2)cc1
A digest of the protocol:
as §1

Sequence of UniProt Q7RTV0 (Q7RTV0 whole entry, looked up): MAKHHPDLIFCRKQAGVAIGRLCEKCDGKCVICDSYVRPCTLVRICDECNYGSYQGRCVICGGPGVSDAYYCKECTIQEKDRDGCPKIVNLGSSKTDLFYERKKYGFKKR
Sequence of UniProt Q86W56 (Q86W56 whole entry, looked up): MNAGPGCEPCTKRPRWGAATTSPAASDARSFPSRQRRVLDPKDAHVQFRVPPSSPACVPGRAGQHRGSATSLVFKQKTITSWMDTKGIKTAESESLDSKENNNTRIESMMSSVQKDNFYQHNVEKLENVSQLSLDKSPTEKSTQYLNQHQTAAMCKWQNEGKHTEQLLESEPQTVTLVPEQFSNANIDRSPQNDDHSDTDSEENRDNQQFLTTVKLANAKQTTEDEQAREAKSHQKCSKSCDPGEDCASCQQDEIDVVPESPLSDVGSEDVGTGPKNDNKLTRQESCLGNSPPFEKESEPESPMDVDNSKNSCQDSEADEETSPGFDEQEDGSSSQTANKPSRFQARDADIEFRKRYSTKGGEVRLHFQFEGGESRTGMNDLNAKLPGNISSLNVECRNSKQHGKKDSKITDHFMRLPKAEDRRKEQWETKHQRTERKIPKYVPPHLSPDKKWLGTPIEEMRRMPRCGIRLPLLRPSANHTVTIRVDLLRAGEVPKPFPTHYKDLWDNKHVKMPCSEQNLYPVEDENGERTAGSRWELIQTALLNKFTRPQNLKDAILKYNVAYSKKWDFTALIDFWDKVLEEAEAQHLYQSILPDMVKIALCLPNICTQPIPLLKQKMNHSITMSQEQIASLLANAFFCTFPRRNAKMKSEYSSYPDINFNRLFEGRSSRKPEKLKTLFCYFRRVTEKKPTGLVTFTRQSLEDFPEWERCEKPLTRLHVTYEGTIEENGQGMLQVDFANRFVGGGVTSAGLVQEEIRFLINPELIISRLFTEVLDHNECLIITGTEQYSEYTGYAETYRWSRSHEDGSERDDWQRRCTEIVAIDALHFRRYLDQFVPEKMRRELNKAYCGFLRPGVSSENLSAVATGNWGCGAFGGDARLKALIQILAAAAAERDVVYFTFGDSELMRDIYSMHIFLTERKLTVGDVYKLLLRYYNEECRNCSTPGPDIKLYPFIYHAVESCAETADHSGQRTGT
Sequence of UniProt Q9BRP1 (Q9BRP1 whole entry, looked up): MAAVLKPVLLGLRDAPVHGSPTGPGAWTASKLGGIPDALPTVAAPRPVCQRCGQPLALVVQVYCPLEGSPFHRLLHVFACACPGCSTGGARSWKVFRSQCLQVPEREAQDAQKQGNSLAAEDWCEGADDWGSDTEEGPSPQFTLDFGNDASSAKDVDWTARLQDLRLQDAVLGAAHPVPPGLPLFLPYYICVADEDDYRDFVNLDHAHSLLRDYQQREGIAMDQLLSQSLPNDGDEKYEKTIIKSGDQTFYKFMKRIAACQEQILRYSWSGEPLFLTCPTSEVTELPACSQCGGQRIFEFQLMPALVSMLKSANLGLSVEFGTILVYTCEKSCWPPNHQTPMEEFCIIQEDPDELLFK
Sequence of UniProt Q16822 (Q16822 whole entry, looked up): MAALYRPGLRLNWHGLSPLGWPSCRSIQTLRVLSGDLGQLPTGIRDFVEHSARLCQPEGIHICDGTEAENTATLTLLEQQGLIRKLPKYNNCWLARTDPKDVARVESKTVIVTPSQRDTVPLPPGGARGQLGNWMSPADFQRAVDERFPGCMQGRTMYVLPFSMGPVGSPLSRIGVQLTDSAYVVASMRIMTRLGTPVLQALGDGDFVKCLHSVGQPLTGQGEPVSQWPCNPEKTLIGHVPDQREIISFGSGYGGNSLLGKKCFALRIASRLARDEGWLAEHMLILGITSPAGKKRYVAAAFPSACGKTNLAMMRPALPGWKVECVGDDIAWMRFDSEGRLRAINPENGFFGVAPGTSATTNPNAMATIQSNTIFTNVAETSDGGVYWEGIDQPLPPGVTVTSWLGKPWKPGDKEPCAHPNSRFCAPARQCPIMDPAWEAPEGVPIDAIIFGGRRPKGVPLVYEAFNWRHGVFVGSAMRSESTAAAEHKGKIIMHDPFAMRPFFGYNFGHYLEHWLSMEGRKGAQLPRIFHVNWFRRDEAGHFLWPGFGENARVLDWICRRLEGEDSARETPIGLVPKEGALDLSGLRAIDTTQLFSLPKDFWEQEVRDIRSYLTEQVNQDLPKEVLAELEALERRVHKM
Sequence of UniProt Q15008 (Q15008 whole entry, looked up): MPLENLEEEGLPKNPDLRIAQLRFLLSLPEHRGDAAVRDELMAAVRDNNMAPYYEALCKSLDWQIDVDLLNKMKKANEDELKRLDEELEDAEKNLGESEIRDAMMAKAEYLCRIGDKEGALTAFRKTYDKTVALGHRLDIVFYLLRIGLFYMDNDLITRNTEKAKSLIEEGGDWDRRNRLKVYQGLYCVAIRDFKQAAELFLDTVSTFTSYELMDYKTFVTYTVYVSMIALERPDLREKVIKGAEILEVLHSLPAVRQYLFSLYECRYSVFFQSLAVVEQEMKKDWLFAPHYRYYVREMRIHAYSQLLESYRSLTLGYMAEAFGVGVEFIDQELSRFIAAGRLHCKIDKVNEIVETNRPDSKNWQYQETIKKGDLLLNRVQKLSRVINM
Sequence of UniProt P10644 (P10644 whole entry, looked up): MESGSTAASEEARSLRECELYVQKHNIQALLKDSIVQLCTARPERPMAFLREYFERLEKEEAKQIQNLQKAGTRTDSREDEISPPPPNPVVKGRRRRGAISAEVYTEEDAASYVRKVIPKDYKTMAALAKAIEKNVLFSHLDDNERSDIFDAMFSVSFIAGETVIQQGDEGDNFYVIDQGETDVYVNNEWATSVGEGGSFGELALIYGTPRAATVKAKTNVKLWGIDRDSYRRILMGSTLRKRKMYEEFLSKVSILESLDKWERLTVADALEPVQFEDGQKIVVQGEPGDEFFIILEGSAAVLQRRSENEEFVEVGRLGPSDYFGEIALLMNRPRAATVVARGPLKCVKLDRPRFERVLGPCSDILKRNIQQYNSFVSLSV
Sequence of UniProt Q969N2 (Q969N2 whole entry, looked up): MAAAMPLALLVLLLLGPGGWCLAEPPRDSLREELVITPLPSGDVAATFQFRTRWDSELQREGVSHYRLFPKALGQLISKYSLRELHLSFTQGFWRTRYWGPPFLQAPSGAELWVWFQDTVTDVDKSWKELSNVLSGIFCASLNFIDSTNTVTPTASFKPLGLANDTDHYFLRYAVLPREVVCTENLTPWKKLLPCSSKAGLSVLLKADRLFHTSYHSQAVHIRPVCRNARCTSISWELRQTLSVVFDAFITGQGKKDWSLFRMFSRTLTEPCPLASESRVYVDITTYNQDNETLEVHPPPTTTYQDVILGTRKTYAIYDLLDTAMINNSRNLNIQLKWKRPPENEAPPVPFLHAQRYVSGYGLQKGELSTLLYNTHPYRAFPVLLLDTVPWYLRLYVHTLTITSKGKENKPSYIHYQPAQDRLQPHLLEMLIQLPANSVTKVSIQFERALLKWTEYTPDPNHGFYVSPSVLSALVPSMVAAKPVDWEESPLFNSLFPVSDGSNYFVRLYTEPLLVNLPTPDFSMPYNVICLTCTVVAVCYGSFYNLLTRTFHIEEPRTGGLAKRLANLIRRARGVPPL
Sequence of UniProt Q5MIZ7 (Q5MIZ7 whole entry, looked up): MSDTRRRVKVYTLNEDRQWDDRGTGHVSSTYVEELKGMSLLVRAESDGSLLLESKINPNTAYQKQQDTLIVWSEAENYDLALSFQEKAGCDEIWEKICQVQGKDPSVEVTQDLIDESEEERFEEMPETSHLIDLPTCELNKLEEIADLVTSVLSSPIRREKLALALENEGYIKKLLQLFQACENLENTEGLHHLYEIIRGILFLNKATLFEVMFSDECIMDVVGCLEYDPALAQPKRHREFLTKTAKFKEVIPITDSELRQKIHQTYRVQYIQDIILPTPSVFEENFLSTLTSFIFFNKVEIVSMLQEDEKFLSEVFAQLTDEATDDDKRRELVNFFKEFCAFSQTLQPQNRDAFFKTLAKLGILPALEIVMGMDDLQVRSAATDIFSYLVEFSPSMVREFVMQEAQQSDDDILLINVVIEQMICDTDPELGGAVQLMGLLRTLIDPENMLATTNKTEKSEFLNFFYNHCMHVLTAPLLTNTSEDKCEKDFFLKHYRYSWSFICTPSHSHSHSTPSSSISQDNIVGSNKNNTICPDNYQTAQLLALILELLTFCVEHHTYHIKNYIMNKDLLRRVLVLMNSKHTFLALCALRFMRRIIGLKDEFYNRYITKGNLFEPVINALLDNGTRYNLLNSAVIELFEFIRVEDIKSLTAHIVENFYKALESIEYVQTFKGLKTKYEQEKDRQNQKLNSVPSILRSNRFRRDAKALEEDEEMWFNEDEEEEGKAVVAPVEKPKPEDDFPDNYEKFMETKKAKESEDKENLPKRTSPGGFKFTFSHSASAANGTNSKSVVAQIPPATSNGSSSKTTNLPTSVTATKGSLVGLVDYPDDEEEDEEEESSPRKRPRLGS
Sequence of UniProt Q32M88 (Q32M88 whole entry, looked up): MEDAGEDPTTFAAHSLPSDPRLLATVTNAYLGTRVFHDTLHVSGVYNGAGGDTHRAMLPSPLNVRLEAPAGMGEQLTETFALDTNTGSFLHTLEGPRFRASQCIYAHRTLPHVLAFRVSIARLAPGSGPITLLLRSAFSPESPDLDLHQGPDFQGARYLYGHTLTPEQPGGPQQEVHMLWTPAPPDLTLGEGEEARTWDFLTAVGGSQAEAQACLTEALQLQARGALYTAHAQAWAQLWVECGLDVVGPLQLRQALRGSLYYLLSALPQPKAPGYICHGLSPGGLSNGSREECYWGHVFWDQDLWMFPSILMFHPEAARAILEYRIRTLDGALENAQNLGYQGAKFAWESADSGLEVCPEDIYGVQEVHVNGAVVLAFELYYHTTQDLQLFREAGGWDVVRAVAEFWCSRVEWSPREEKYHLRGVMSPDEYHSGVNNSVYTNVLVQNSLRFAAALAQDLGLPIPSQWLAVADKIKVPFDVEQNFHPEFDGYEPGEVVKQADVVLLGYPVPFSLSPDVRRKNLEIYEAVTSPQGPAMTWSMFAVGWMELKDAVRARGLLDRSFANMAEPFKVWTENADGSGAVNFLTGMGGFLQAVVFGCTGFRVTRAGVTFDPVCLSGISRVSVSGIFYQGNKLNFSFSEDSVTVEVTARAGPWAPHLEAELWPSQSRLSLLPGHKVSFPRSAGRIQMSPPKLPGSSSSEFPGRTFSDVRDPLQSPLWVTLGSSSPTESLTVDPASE

For PDCD2L (UniProt Q9BRP1), the log2 fold change is -0.031 in assay [1]; 0.055 in assay [2]; 0.109 in assay [3]; 0.021 in assay [4]; 0.091 in assay [5].
For the target PTTG1IP (UniProt P53801), the log2 fold change in assay [1] was 0.149; in assay [2] it was -0.055; in assay [3], -0.134; in assay [4], 0.04; in assay [5], 0.084.
In the case of PUF60 isoform 2 (UniProt Q9UHX1), the log2 fold change was 0.044 in assay [1]; 0.097 in assay [2]; -0.312 in assay [3]; -0.146 in assay [4]; -0.079 in assay [5].
The matching figures for PARG (UniProt Q86W56): -0.043, -0.013, 0.018, -0.009 and -0.075.
Consider PIGT (UniProt Q969N2), for which the log2 fold change in assay [1] was 0.022; in assay [2], 0.142; in assay [3], -0.013; in assay [4], 0.276 (active); in assay [5] it was -0.021.
As for PSMD6 (UniProt Q15008), the log2 fold change in assay [1] was 0.019; in assay [2] it was -0.088; in assay [3], -0.116; in assay [4], -0.006; in assay [5], 0.001.
Turning to PPP4R3B (UniProt Q5MIZ7), the log2 fold change was -0.014 in assay [1]; 0.069 in assay [2]; 0.134 in assay [3]; 0.003 in assay [4]; -0.005 in assay [5].
In the case of PCYT1A (UniProt P49585), the log2 fold change in assay [1] is -0.035; in assay [2], 0.005; in assay [3], 0.056; in assay [4], -0.012; in assay [5] it was 0.019.
Turning to PRPF4B (UniProt Q13523), the log2 fold change in assay [1] is 0.118; in assay [2], -0.098; in assay [3] it was 0; in assay [4], 0.109; in assay [5] it was 0.168.
On to POLR2K (UniProt P53803), for which the log2 fold change in assay [1] is 0.053; in assay [2], 0.06; in assay [3] it was 0.046; in assay [4], 0.032; in assay [5] it was -0.056.
Turning to PDCD4 (UniProt Q53EL6), the log2 fold change is -0.055 in assay [1]; 0.002 in assay [2]; 0.053 in assay [3]; -0.167 in assay [4]; -0.003 in assay [5].
Take PGGHG (UniProt Q32M88): the log2 fold change is -0.052 in assay [1]; -0.09 in assay [2]; -0.088 in assay [3]; -0.084 in assay [4]; 0.213 in assay [5].
For PIGH (UniProt Q14442), in that order: 0.044, 0.064, 0.144, -0.046 and -0.024.
Regarding PFDN1 (UniProt O60925), the log2 fold change in assay [1] was -0.102; in assay [2], 0.155; in assay [3] it was 0.061; in assay [4], -0.171; in assay [5], -0.061.
For PISD (UniProt Q9UG56), the log2 fold change in assay [1] was 0.002; in assay [2], -0.024; in assay [3] it was 0.079; in assay [4], -0.011; in assay [5] it was 0.043.
PLBD2 (UniProt Q8NHP8): the log2 fold change in assay [1] is 0.011; in assay [2], 0.01; in assay [3], 0.01; in assay [4], -0.006; in assay [5], 0.007.
As to PHF5A (UniProt Q7RTV0), the log2 fold change in assay [1] is 0.048; in assay [2], -0.024; in assay [3] it was 0.018; in assay [4], 0.002; in assay [5], 0.018.
With PDS5B (UniProt Q9NTI5), the log2 fold change in assay [1] is -0.153; in assay [2], 0.029; in assay [3], 0.169; in assay [4] it was 0.233; in assay [5], -0.011.
The matching figures for POLR2A (UniProt P24928): -0.014, 0.158, 0.031, 0.17 and -0.059.
As to PRKAR1A (UniProt P10644), the log2 fold change in assay [1] was 0.213; in assay [2], -0.019; in assay [3], 0.119; in assay [4], 0.041; in assay [5], -0.008.
On to POP1 (UniProt Q99575), for which the log2 fold change in assay [1] was 0.003; in assay [2] it was -0.028; in assay [3], 0.029; in assay [4], 0.017; in assay [5] it was -0.01.
The matching figures for PMPCB (UniProt O75439): 0.005, 0.111, 0.01, 0.012 and -0.053.
The matching figures for PCK2 (UniProt Q16822): 0.051, 0.038, 0.057, 0.008 and -0.038.
For PML (UniProt P29590), the log2 fold change is -0.008 in assay [1]; -0.054 in assay [2]; 0.002 in assay [3]; -0.005 in assay [4]; 0.001 in assay [5].
PRPF40A (UniProt O75400): the log2 fold change in assay [1] is -0.008; in assay [2], 0.016; in assay [3], 0.123; in assay [4], -0.022; in assay [5], 0.037.

Values taken from the supplement of paper PMC10849652.
